Measurements reported in PubChem BioAssay AID2289 (National Center for Advancing Translational Sciences (NCATS), 2010).
The whole screen tested about 340,000 compounds, of which about 3,300 (0.97%) were called active. Another 9% or so got no clear call; they are omitted. Calls follow the shape of the dose curve; as a rule, active = well fitted inhibition curve with a large enough effect; inconclusive = small, poorly fitted or top-dose-only effect, or effect the other way; inactive = flat fitted curve, though single readings scatter. The list shows a part of the results.

experiment: qHTS Assay for Modulators of miRNAs and/or Inhibitors of miR-21; conditions: HeLa miR-21-FLuc reporter, luciferase luminescence, 48 h; actives lower the signal; also: nearly all actives have a fitted effect of over 55% in size
Excerpt: MLSCN Grant: 1 R21 NS059478-01 Assay Provider: Qihong Huang, The Wistar Institute NCGC Assay Overview: MicroRNAs (miRNAs) are endogenously encoded small (~20-25 nucleotides), nonprotein-coding RNAs that are involved in post-transcriptional repression of target messenger RNAs (mRNAs) (Le and Hannon, 2004). Estimated to be involved in the regulation of 30% of all protein-coding mRNAs (Filipowicz et al., 2008), miRNAs play a significant role in many biological processes including cellular differentiation and tissue development (Ghildiyal and Zamore, 2009).
NCGC Assay Protocol Summary: Reagents: HeLa cells stably expressing firefly luciferase (FLuc) under the control of a CMV promoter (upstream) and a miR-21 binding sequence directly downstream of the gene. These cells endogenously express miR-21. Control compounds used were compound C3 (provided by collaborator), N6-phenyladenosine (MP Biomedicals, 0215379625), and DMSO. Assay Summary: 6uL of HeLa miR-21-FLuc cells in assay buffer (DMEM, Invitrogen #21063-029; 10% FBS, HyClone #SH30071.03) were dispensed at 2000cells/well (3.3 x 10^5 cells/mL) into Greiner solid-white TC-treated 1536-well plates using a Multidrop Combi (Thermo Fisher Scientific). Plates were incubated for one hour at 37 degree Celsius, 95% humidity, 5% CO2. These assay plates were then treated with 23nL of compound or DMSO using a Kalypsys pin tool, which allows for delivery of a 24-point titration of each compound to the assay plate, with a final compound concentration ranging from approximately 40uM to 5pM. Assay plates were then incubated for 48 hours. After incubation, plates were allowed to come to RT for one hour prior to delivery of 3uL of 3X luciferase detection reagent. After a 15 minute incubation to allow for cell lysis, luciferase activity was measured using a ViewLux CCD imager (PerkinElmer), with an average exposure time of 2-12 seconds. Keywords: NIH Roadmap, MLPCN, MLSMR, qHTS, miR-21, microRNA, firefly luciferase, FLuc.
Potency is read from the fitted curve at half-maximal effect.

Potency, active:
C1=Nc2ccccc2CN1c1ccccc1 5.85 µM
COc1cc(OC)c2c(=O)cc(-c3ccccc3)oc2c1 6.56 µM
COc1ccc(CNC(=O)Nc2ccccc2)cc1 4.65 µM
Cc1cc(C(=O)Nc2ccccc2)oc(=O)c1 6.56 µM
COc1ccc(CC(=O)Nc2cc3oc4ccccc4c3cc2OC)cc1 14.7 µM
Oc1ccccc1CNc1cccc2cccnc12 18.5 µM
Cc1c(/C=C/C(=O)c2ccc(O)cc2)cnn1C 18.5 µM
CC(=O)Nc1ccc2c(c1)ncn2-c1ccccc1 7.36 µM
O=C1C[C@H]2[C@H](CO)[C@@H](OC(=O)c3ccc(-c4ccccc4)cc3)C[C@H]2O1 7.36 µM
CCC(CC)c1nnc(NC(=O)c2ccc3c(c2)OCO3)s1 7.36 µM
O=c1c(-c2ccccc2)coc2cc(O)ccc12 1.85 µM
Nc1nc(N2CCN(c3ccccn3)CC2)nc2ccccc12 6.56 µM
O=C(Nc1ccccc1[N+](=O)[O-])C1COc2ccccc2O1 (stereo not given) 3.29 µM
CN(C(=O)c1cccc(COc2ccc(Cl)cc2Cl)c1)c1ccccc1 2.61 µM
CCn1cnc2cc(NCc3ccc(Cl)cc3)ccc21 3.69 µM
COc1cc(C)ccc1OCCOc1ccccc1Cl 14.7 µM
CCn1cnc2cc(NCc3ccc(Br)cc3)ccc21 3.29 µM
Cc1nc(-c2noc(-c3ccccc3Cl)n2)c(C(F)(F)F)o1 11.7 µM
O=C(Nc1nnc(S(=O)(=O)N2CCCC2)s1)c1ccc(F)cc1 3.69 µM
Cc1cc(C)nc(S/C=C/C(=O)c2ccccc2F)n1 11.7 µM
O=C(COc1ccc(F)cc1Br)NCc1ccccn1 14.7 µM
Cc1cc(C(=O)N/N=C/c2c(C)nn(-c3ccccc3)c2C)c(C)o1 8.26 µM
Cc1cc(C(=O)N/N=C/c2c(C)nn(-c3ccccc3)c2C)n[nH]1 14.7 µM
Clc1nc(-c2cccnc2)nc2scc(-c3ccccc3)c12 7.36 µM
CC(C)(C)C(=O)Nc1ccc(C(=O)OC2CCCCC2)cc1 0.927 µM
O=C(Nc1ccc2oc(-c3cccnc3)nc2c1)c1ccco1 11.7 µM
c1ccc(CSc2nnc(-c3ccco3)o2)cc1 13.1 µM
COc1cc2cc(C#N)c(SCC(=O)N3CCOCC3)nc2cc1OC 11.7 µM
CCS(=O)(=O)c1ccc2oc(Nc3ccccc3Cl)nc2c1 1.85 µM
COc1cccc(C(=O)/C=C/Nc2ccc(NC(C)=O)cc2)c1 11.7 µM
O=[N+]([O-])c1ccc(/C=N/N2CCCCC2)cc1 5.21 µM
COc1ccc(-c2cc(=Nc3c(C)n(C)n(-c4ccccc4)c3=O)c3ccccc3o2)cc1 4.14 µM
Cc1[nH]c2ccccc2c1/C=N/Nc1cccc(C(=O)O)c1 7.36 µM
O=C(N=C1c2ccccc2CN1c1ccc(F)c(Cl)c1)c1cccnc1Cl 6.56 µM
COc1ccccc1/C=C/C1=NC(=C\N(C)C)/C(=O)O1 14.7 µM
COc1cccc(N2CCN(C(=O)c3ccc4nc(N5CCC(C)CC5)sc4c3)CC2)c1 1.47 µM
CN(c1ccccc1)c1nc2ccsc2c(=O)s1 12.6 µM
COC(=O)c1ccc(-c2ccc(F)cc2)nc1C 6.56 µM
N#Cc1c(-n2ncnc2-c2ccc(F)cc2)sc2c1CCCCC2 3.69 µM
Cc1ccccc1OCC(O)Cn1nnc2ccccc21 (stereo not given) 7.36 µM
Clc1ccc2nc(CSCc3ccccc3)cn2c1 2.93 µM
O=C(CSc1ncccc1-c1nc2ccccc2[nH]1)N1CCc2ccccc21 5.21 µM
c1ccc(CN2CCN(c3nc4ccccc4s3)CC2)cc1 1.31 µM
CCc1ccc(OCC(=O)O/N=C(\N)c2ccncc2)c(Br)c1 4.65 µM
C/C(=C\C(=O)c1ccc(C)cc1)Nc1cccc(O)c1 3.29 µM
O=C(NC(=S)Nc1ccc(Br)cn1)c1cccs1 0.521 µM
COc1ccc(N/C=C\C(=O)c2ccc(C)cc2)cc1OC 14.7 µM
COc1cc(/C=N/O)ccc1OCc1ccc(Cl)cc1 0.369 µM
NC(=O)c1sc2nc(-c3ccco3)ccc2c1N 14.7 µM
Cc1ccc2cc3cc(C(=O)N4CCCCCC4)oc3nc2c1 0.261 µM
O=C(NC1CCCC1)c1cc(-c2ccc(F)cc2)on1 1.85 µM
O=C(Nc1nc2ccccc2s1)Nc1ccc(F)cc1F 0.736 µM
O=C1NC(c2ccc(Br)cc2)=N/C1=C/c1ccco1 0.927 µM
COc1ccccc1N1CCN(/N=C\c2ccccc2)CC1 10.4 µM
O=C(O)c1cc(N/N=C/c2ccc(-c3ccccc3)cc2)ccc1Cl 0.233 µM
Cc1ccccc1-c1nnc(SCC(=O)N2CCCC2)o1 7.36 µM
COc1ccc(C(=O)NC2=Nc3ccccc3N=C(C)C2c2ccccc2)cc1 (stereo not given) 13.1 µM
CSCc1ccc(C(=O)Nc2ccc(C(N)=O)cc2)cc1 1.65 µM
O=C(NC1CCCC1)c1cc(-c2cccs2)on1 2.33 µM
CCSc1ccccc1C(=O)Nc1ccc(-c2nc3ccccc3s2)c(O)c1 3.69 µM
COc1cccc(C(=O)/C=C/Nc2ccc(S(=O)(=O)Nc3ncccn3)cc2)c1 11.7 µM
COc1cc(C2NC(=O)c3c(sc4c3CCN(C)C4)N2)ccc1OC(=O)c1ccccc1 (stereo not given) 13.1 µM
O=c1/c(=C\c2ccc(F)cc2)sc2n1CCCN=2 1.85 µM
Cc1ccccc1OCCSc1nnc(C)n1-c1ccccc1 14.7 µM
O=C(c1ccc(COCC(F)(F)F)cc1)N1CCN(c2ccccn2)CC1 14.7 µM
